Some test systems named below: HCT-15 colon; HT29 colon; SNB-75 CNS; SNB-19 CNS; U251 CNS; PC-3 prostate; SK-MEL-5 melanoma; UACC-62 melanoma; LOX IMVI melanoma; SK-MEL-28 melanoma; SK-MEL-2 melanoma; EKVX NSCLC; SN12C renal; UO-31 renal; TK-10 renal; ACHN renal; CAKI-1 renal; A498 renal; MOLT-4 leukemia; CCRF-CEM leukemia.
What all share (assay): NCI-60 one-dose screen, 48 h (100 = growth as untreated, 0 = no growth, -100 = all killed)
What all share (details): 10 µM unless noted

Values joined by “and” are separate entries in the source; they are usually repeats but may differ in a detail not shown here. Identical values can stand only once. About 83,000 compounds went through this panel and 20% of them were active in at least one assay; those are over-represented in the sample as a whole.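 The test compound was applied at a single concentration to cells in 96-well plates for 48 hours, and percent growth was recorded.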 Unmarked numbers belong to inactive results. Active and inactive are the calls of the source. How the source made its calls: active means growth percent below 10; inactive means the rest.

Consider `CCN(C(=O)N1CCN(c2cc3c(cc2F)c(=O)c(C(=O)O)cn3C2CC2)CC1)c1nc(-c2ccccc2)cs1`, for which the growth is 9.62% (active) with HCT-15 colon; 10.9% with HT29 colon; 31.3% in the assay on SNB-75 CNS; 22.5% with SNB-19 CNS; 20.7% with U251 CNS; 11.5% with PC-3 prostate. Moreover, the growth is 11.7% in the assay on SK-MEL-5 melanoma; 13.1% in the assay on UACC-62 melanoma; -11.1% (active) with LOX IMVI melanoma; 41.8% in the assay with SK-MEL-28 melanoma; 45.9% with SK-MEL-2 melanoma; 31% in the assay with EKVX NSCLC. Also, the growth in the assay on SN12C renal is 5.8% (active); in the assay with UO-31 renal, 1.81% (active); in the assay on TK-10 renal it was 40.9%; in the assay on ACHN renal, 8.64% (active); with CAKI-1 renal, 29.4%; with A498 renal, 5.67% (active). The growth in the assay with MOLT-4 leukemia was 14.7%.

For `Cc1nonc1-c1ccc2c(c1)OCO2`, the growth in the assay on HCT-15 colon is 97.5% and 107%; in the assay with HT29 colon, 102% and 107%; in the assay on SNB-75 CNS, 96.3% and 96.6%; with SNB-19 CNS, 112% and 95.7%; in the assay with U251 CNS, 93.7% and 108%; in the assay with PC-3 prostate it was 96%. Further, the growth was 99.3% and 101% with SK-MEL-5 melanoma; 110% and 97.7% with UACC-62 melanoma; 94.5% and 98.4% in the assay with LOX IMVI melanoma; 118% and 169% in the assay on SK-MEL-28 melanoma; 113% and 100% with SK-MEL-2 melanoma; 90% and 104% in the assay with EKVX NSCLC. Further, the growth is 109% and 103% in the assay on SN12C renal; 95.2% and 96.6% in the assay with UO-31 renal; 105% and 121% with TK-10 renal; 109% and 107% in the assay with ACHN renal; 82.2% and 103% in the assay with CAKI-1 renal; 166% with A498 renal. In the assay with MOLT-4 leukemia, the growth was 94.8%.

On to `NC1=CC(=O)c2cccnc2C1=O`, for which the growth in the assay on HCT-15 colon is 19.9%; in the assay with HT29 colon, 54.8%; in the assay on SNB-75 CNS, -81.2% (active); in the assay on SNB-19 CNS it was 6.26% (active); in the assay with U251 CNS, -82% (active); in the assay on PC-3 prostate it was 15.4%. Moreover, the growth was -97.8% (active) in the assay with SK-MEL-5 melanoma; -90.5% (active) with UACC-62 melanoma; -74.3% (active) in the assay with LOX IMVI melanoma; -73.7% (active) in the assay with SK-MEL-28 melanoma; -46.6% (active) in the assay with SK-MEL-2 melanoma; -20.8% (active) in the assay on EKVX NSCLC. The growth in the assay on SN12C renal is -85.2% (active); in the assay with UO-31 renal it was -98.2% (active); with TK-10 renal, 94.3%; in the assay with ACHN renal it was 5.89% (active); in the assay with CAKI-1 renal it was -69.4% (active); in the assay with A498 renal, 81.9%. The growth in the assay with MOLT-4 leukemia is -46.4% (active).

On to `O=C1N=c2ccccc2=C1c1sc(=S)n(C2CC(=O)N(c3ccc(Cl)cc3)C2=O)c1O` (stereo not given), for which the growth was 93.7% in the assay with HCT-15 colon; 114% in the assay with HT29 colon; 86.1% in the assay on SNB-75 CNS; 102% in the assay with SNB-19 CNS; 104% in the assay with U251 CNS; 86.6% with PC-3 prostate. For the same compound, the growth in the assay with SK-MEL-5 melanoma was 102%; in the assay on UACC-62 melanoma, 95.9%; in the assay with LOX IMVI melanoma, 89.5%; in the assay with SK-MEL-28 melanoma, 109%; in the assay with SK-MEL-2 melanoma, 102%; in the assay on EKVX NSCLC, 101%. The growth is 94.9% in the assay on SN12C renal; 68.5% in the assay on UO-31 renal; 129% in the assay on TK-10 renal; 93.9% with ACHN renal; 87.6% in the assay on CAKI-1 renal; 114% with A498 renal. Further, the figures for the growth with CCRF-CEM leukemia and with MOLT-4 leukemia were 83.8% and 97.7%, respectively.

Consider `O=C(Cn1cc(CN2CCN(c3ccnc4cc(Cl)ccc34)CC2)nn1)Nc1cccc([N+](=O)[O-])c1`, for which the growth in the assay with HCT-15 colon is 102%; in the assay with HT29 colon it was 101%; with SNB-75 CNS, 83.4%; in the assay with SNB-19 CNS, 90.3%; with U251 CNS it was 81.6%; in the assay with PC-3 prostate, 58.5%. In addition, the growth was 70.1% in the assay on SK-MEL-5 melanoma; 70.8% with UACC-62 melanoma; 85.1% with LOX IMVI melanoma; 104% in the assay on SK-MEL-28 melanoma; 97.1% in the assay with SK-MEL-2 melanoma; 94.4% with EKVX NSCLC. Besides, the growth is 92.9% with SN12C renal; 63.4% in the assay on UO-31 renal; 105% in the assay on TK-10 renal; 87.7% in the assay with ACHN renal; 76.4% in the assay with CAKI-1 renal; 90.7% in the assay on A498 renal. In addition, the growth in the assay with MOLT-4 leukemia is 80%.

For the compound `Cc1ccc(C(=O)c2ccc(CC(=O)N=Nc3c(O)[nH]c4ccc(OC(F)(F)F)cc34)n2C)cc1`, the growth was 93.3% with HCT-15 colon; 107% in the assay with HT29 colon; 82.1% in the assay with SNB-75 CNS; 94% in the assay on SNB-19 CNS; 97% in the assay on U251 CNS; 98.6% in the assay on PC-3 prostate. In addition, the growth was 97.3% in the assay with SK-MEL-5 melanoma; 106% in the assay with UACC-62 melanoma; 89.8% in the assay on LOX IMVI melanoma; 99.9% in the assay on SK-MEL-28 melanoma; 95.9% with SK-MEL-2 melanoma; 75.5% in the assay with EKVX NSCLC. The growth is 95% in the assay with SN12C renal; 72.7% with UO-31 renal; 137% with TK-10 renal; 93.8% in the assay with ACHN renal; 91.1% in the assay with CAKI-1 renal; 86.7% in the assay on A498 renal. Besides, in the assay with MOLT-4 leukemia, the growth was 89.4%.

With `CCc1c2c(nc3ccc(OCc4ccc(B5OC(C)(C)C(C)(C)O5)cc4)cc13)-c1cc3c(c(=O)n1C2)COC(=O)[C@]3(O)CC`, the growth is 32.9% in the assay on HCT-15 colon; 10.2% in the assay with HT29 colon; 5.99% (active) in the assay with SNB-75 CNS; 8.91% (active) with SNB-19 CNS; -8.07% (active) with U251 CNS; 26.9% with PC-3 prostate. The growth was -54.8% (active) in the assay on SK-MEL-5 melanoma; -40.7% (active) in the assay on UACC-62 melanoma; -55.2% (active) with LOX IMVI melanoma; 32.8% in the assay on SK-MEL-28 melanoma; 20.4% in the assay with SK-MEL-2 melanoma; 35% in the assay on EKVX NSCLC. Also, the growth with SN12C renal was 3.16% (active); in the assay on UO-31 renal it was -13.2% (active); in the assay with TK-10 renal, 39.5%; in the assay with ACHN renal, -9.99% (active); with CAKI-1 renal it was -1.75% (active); in the assay with A498 renal it was -40.3% (active). In addition, the values for the growth with CCRF-CEM leukemia and in the assay with MOLT-4 leukemia were 8.7% (active) and 8.97% (active), respectively.

As to `Cc1ccc2[nH]c(=S)[nH]c(=O)c2c1`, the growth is 106% in the assay with HCT-15 colon; 102% with HT29 colon; 80.5% with SNB-75 CNS; 101% in the assay with SNB-19 CNS; 95% in the assay with U251 CNS; 102% in the assay with PC-3 prostate. Also, the growth with SK-MEL-5 melanoma is 100%; in the assay with UACC-62 melanoma, 103%; with LOX IMVI melanoma, 95.5%; in the assay on SK-MEL-28 melanoma, 111%; in the assay on SK-MEL-2 melanoma, 111%; in the assay with EKVX NSCLC it was 104%. Further, the growth with SN12C renal was 99.9%; in the assay on UO-31 renal it was 92.4%; in the assay with TK-10 renal it was 85.4%; in the assay on ACHN renal, 101%; with CAKI-1 renal, 89.7%; with A498 renal, 94.8%. Further, the growth is 98.8% in the assay on CCRF-CEM leukemia and 93.3% in the assay with MOLT-4 leukemia.

The record behind these values is PubChem BioAssay (NCI).
